Assay results published in the supplement of paper PMC6897291.

Legend:
U-2932 [1] = assay: growth inhibition by drug alone (1 - RLU/untreated control) (fraction); higher = stronger inhibition; conditions: 177Lu-lilotomab satetraxetan 0 ug/ml
How it was run: (§1)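 Growth inhibition was calculated from RealTime-Glo RLU against untreated no-drug wells. Values equal 1 − RLU/mean of 48 untreated no-drug wells per plate, read daily from day 3 after 1 h at 37°C. RIVA and U-2932 cells, with or without 18 h pretreatment by a radiolabelled anti-CD37 antibody conjugate (~600 MBq/mg; 0.5 µg/ml RIVA, 1 µg/ml U-2932), were washed and plated at 3,000 cells/well on compound-printed plates at 10/100 nM (RIVA) or 10/1,000 nM (U-2932).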

RIVA [2] = assay: as above; conditions: 177Lu-lilotomab satetraxetan 0 ug/ml
How it was run: as §1

U-2932 [3] = assay: growth inhibition by drug plus 177Lu-lilotomab satetraxetan (1 - RLU/untreated control) (fraction); higher = stronger inhibition; conditions: 177Lu-lilotomab satetraxetan 1 ug/ml
How it was run: as §1

RIVA [4] = assay: as above; conditions: 177Lu-lilotomab satetraxetan 0.5 ug/ml
How it was run: as §1

SMILES | growth inhibition by drug alone (U-2932 [1]; 10 nM, time (day): 3) | growth inhibition by drug alone (U-2932 [1]; 10 nM, time (day): 4) | growth inhibition by drug alone (U-2932 [1]; 10 nM, time (day): 5) | growth inhibition by drug alone (U-2932 [1]; 10 nM, time (day): 6) | growth inhibition by drug alone (U-2932 [1]; 1000 nM, time (day): 3) | growth inhibition by drug alone (U-2932 [1]; 1000 nM, time (day): 4) | growth inhibition by drug alone (U-2932 [1]; 1000 nM, time (day): 5) | growth inhibition by drug alone (U-2932 [1]; 1000 nM, time (day): 6) | growth inhibition by drug alone (RIVA [2]; 10 nM, time (day): 3) | growth inhibition by drug alone (RIVA [2]; 10 nM, time (day): 4) | growth inhibition by drug alone (RIVA [2]; 10 nM, time (day): 5) | growth inhibition by drug alone (RIVA [2]; 10 nM, time (day): 6) | growth inhibition by drug alone (RIVA [2]; 100 nM, time (day): 3) | growth inhibition by drug alone (RIVA [2]; 100 nM, time (day): 4) | growth inhibition by drug alone (RIVA [2]; 100 nM, time (day): 5) | growth inhibition by drug alone (RIVA [2]; 100 nM, time (day): 6) | growth inhibition by drug plus 177Lu-lilotomab satetraxetan (U-2932 [3]; 10 nM, time (day): 3) | growth inhibition by drug plus 177Lu-lilotomab satetraxetan (U-2932 [3]; 10 nM, time (day): 4) | growth inhibition by drug plus 177Lu-lilotomab satetraxetan (U-2932 [3]; 10 nM, time (day): 5) | growth inhibition by drug plus 177Lu-lilotomab satetraxetan (U-2932 [3]; 10 nM, time (day): 6) | growth inhibition by drug plus 177Lu-lilotomab satetraxetan (U-2932 [3]; 1000 nM, time (day): 3) | growth inhibition by drug plus 177Lu-lilotomab satetraxetan (U-2932 [3]; 1000 nM, time (day): 4) | growth inhibition by drug plus 177Lu-lilotomab satetraxetan (U-2932 [3]; 1000 nM, time (day): 5) | growth inhibition by drug plus 177Lu-lilotomab satetraxetan (U-2932 [3]; 1000 nM, time (day): 6) | growth inhibition by drug plus 177Lu-lilotomab satetraxetan (RIVA [4]; 10 nM, time (day): 3) | growth inhibition by drug plus 177Lu-lilotomab satetraxetan (RIVA [4]; 10 nM, time (day): 4) | growth inhibition by drug plus 177Lu-lilotomab satetraxetan (RIVA [4]; 10 nM, time (day): 5) | growth inhibition by drug plus 177Lu-lilotomab satetraxetan (RIVA [4]; 10 nM, time (day): 6) | growth inhibition by drug plus 177Lu-lilotomab satetraxetan (RIVA [4]; 100 nM, time (day): 3) | growth inhibition by drug plus 177Lu-lilotomab satetraxetan (RIVA [4]; 100 nM, time (day): 4) | growth inhibition by drug plus 177Lu-lilotomab satetraxetan (RIVA [4]; 100 nM, time (day): 5) | growth inhibition by drug plus 177Lu-lilotomab satetraxetan (RIVA [4]; 100 nM, time (day): 6)
Nc1nc2[nH]cc(CCc3ccc(C(=O)N[C@@H](CCC(=O)O)C(=O)O)cc3)c2c(=O)[nH]1 [Pemetrexed] | -0.0147 | -0.0188 | -0.0965 | -0.27 | 0.905 | 0.948 | 0.965 | 0.974 | -0.121 | -0.198 | -0.281 | -0.489 | -0.293 | -0.377 | -0.377 | -0.54 | -0.058 | -0.0226 | 0.000411 | 0.0568 | 0.893 | 0.951 | 0.97 | 0.979 | 0.279 | 0.458 | 0.483 | 0.497 | 0.325 | 0.44 | 0.436 | 0.408
N#CC1(c2ccc(NC(=O)c3cccnc3NCc3ccncc3)cc2)CCCC1 [Apatinib (YN968D1)] | 0.0813 | 0.0775 | 0.0186 | -0.0775 | -0.000689 | 0.0222 | -0.108 | -0.279 | -0.0437 | 0.0236 | -0.0386 | -0.253 | -0.0842 | -0.0337 | -0.084 | -0.223 | 0.0626 | 0.101 | 0.109 | 0.137 | -0.0473 | 0.0612 | 0.0296 | 0.0686 | 0.491 | 0.579 | 0.593 | 0.615 | 0.497 | 0.559 | 0.555 | 0.524
N#CC(c1ccnc(NCCc2cccnc2)n1)c1nc2ccccc2s1 (configuration not stated) [JNK Inhibitor V] | -0.0956 | -0.056 | -0.0395 | 0.0624 | -0.154 | -0.122 | -0.116 | -0.143 | -0.285 | -0.269 | -0.297 | -0.462 | -0.33 | -0.412 | -0.338 | -0.441 | -0.113 | -0.0825 | -0.0367 | 0.103 | -0.0869 | -0.00408 | 0.0113 | 0.0923 | 0.255 | 0.419 | 0.467 | 0.481 | 0.265 | 0.376 | 0.381 | 0.353
CC[C@H]1OC(=O)[C@H](C)[C@@H](O[C@H]2C[C@@](C)(OC)[C@@H](O)[C@H](C)O2)[C@H](C)[C@@H](O[C@@H]2O[C@H](C)C[C@H](N(C)C)[C@H]2O)[C@](C)(O)C[C@@H](C)CN(C)[C@H](C)[C@@H](O)[C@]1(C)O [Azithromycin (Zithromax)] | 0.204 | 0.13 | 0.0304 | -0.0338 | 0.0821 | 0.11 | 0.0532 | -0.0307 | 0.16 | 0.206 | 0.16 | 0.0424 | 0.0514 | 0.129 | 0.0797 | -0.0131 | 0.138 | 0.178 | 0.198 | 0.299 | 0.0676 | 0.168 | 0.163 | 0.224 | 0.526 | 0.619 | 0.633 | 0.639 | 0.499 | 0.586 | 0.576 | 0.561
Cn1cncc1[C@@](N)(c1ccc(Cl)cc1)c1ccc2c(c1)c(-c1cccc(Cl)c1)cc(=O)n2C [Tipifarnib (Zarnestra)] | 0.0908 | 0.0396 | 0.00741 | -0.0584 | 0.757 | 0.8 | 0.836 | 0.863 | -0.055 | -0.241 | -0.428 | -0.678 | -0.0203 | -0.124 | -0.267 | -0.517 | 0.0185 | 0.0674 | 0.106 | 0.1 | 0.777 | 0.805 | 0.847 | 0.882 | 0.37 | 0.421 | 0.452 | 0.489 | 0.482 | 0.521 | 0.511 | 0.536
COc1cc(C(=O)NC(=S)Nc2cccc(NC(=O)c3ccccc3)c2)cc(OC)c1OC | 0.147 | 0.139 | 0.0192 | -0.0981 | 0.0988 | 0.139 | 0.108 | 0.0418 | 0.0482 | 0.0356 | 0.0061 | -0.153 | 0.0949 | 0.0458 | 0.00408 | -0.0801 | 0.0383 | 0.0678 | 0.111 | 0.148 | -0.0454 | 0.0986 | 0.0849 | 0.125 | 0.491 | 0.568 | 0.58 | 0.595 | 0.562 | 0.589 | 0.588 | 0.568
C[C@@H]1C[C@H]2[C@@H]3CCC4=CC(=O)C=C[C@]4(C)[C@@]3(F)[C@@H](O)C[C@]2(C)[C@@]1(O)C(=O)CO [Dexamethasone] | 0.345 | 0.301 | 0.236 | 0.236 | 0.466 | 0.472 | 0.362 | 0.306 | 0.0365 | 0.0468 | -0.018 | -0.23 | -0.0879 | -0.051 | -0.149 | -0.312 | 0.277 | 0.301 | 0.26 | 0.353 | 0.422 | 0.466 | 0.406 | 0.431 | 0.415 | 0.467 | 0.484 | 0.498 | 0.362 | 0.429 | 0.417 | 0.414
Nc1ncn([C@@H]2O[C@H](CO)[C@@H](O)[C@H]2O)c(=O)n1 [Azacitidine (Vidaza)] | -0.0982 | -0.0929 | -0.0726 | -0.0507 | -0.188 | -0.0618 | 0.0181 | 0.17 | -0.294 | -0.286 | -0.358 | -0.438 | -0.343 | -0.332 | -0.3 | -0.406 | -0.107 | -0.0484 | 0.0134 | -0.00849 | -0.0673 | 0.0405 | 0.146 | 0.324 | 0.407 | 0.483 | 0.506 | 0.5 | 0.241 | 0.37 | 0.362 | 0.374
CO[C@H]1C[C@@H]2CC[C@@H](C)[C@@](O)(O2)C(=O)C(=O)N2CCCC[C@H]2C(=O)O[C@H]([C@H](C)C[C@@H]2CC[C@@H](OC(=O)C(C)(CO)CO)[C@H](OC)C2)CC(=O)[C@H](C)/C=C(\C)[C@@H](O)[C@@H](OC)C(=O)[C@H](C)C[C@H](C)/C=C/C=C/C=C/1C [Temsirolimus (Torisel)] | 0.777 | 0.721 | 0.634 | 0.594 | 0.733 | 0.73 | 0.677 | 0.63 | 0.78 | 0.785 | 0.769 | 0.7 | 0.803 | 0.83 | 0.833 | 0.812 | 0.68 | 0.614 | 0.579 | 0.568 | 0.648 | 0.681 | 0.651 | 0.651 | 0.842 | 0.865 | 0.86 | 0.839 | 0.846 | 0.883 | 0.885 | 0.887
CNC(=O)c1cc(COc2nnc(Nc3ccc(Cl)cc3)c3ccoc23)ccn1 [Telatinib (BAY 57-9352)] | -0.0124 | 0.00544 | -0.0774 | -0.272 | -0.0825 | -0.0325 | -0.0739 | -0.229 | -0.0398 | -0.0876 | -0.128 | -0.281 | -0.214 | -0.207 | -0.212 | -0.315 | -0.0402 | -0.000867 | 0.00308 | 0.0503 | -0.145 | -0.0474 | -0.0515 | 0.00564 | 0.351 | 0.487 | 0.503 | 0.502 | 0.316 | 0.416 | 0.413 | 0.391
CS(=O)(=O)c1cccc(CNc2nc(Nc3ccc4c(c3)CCC(=O)N4)ncc2C(F)(F)F)c1 | 0.0502 | 0.00856 | -0.0018 | 0.0705 | -0.0504 | -0.0365 | -0.0145 | 0.085 | -0.0802 | -0.0828 | -0.0817 | -0.0957 | -0.0969 | -0.126 | -0.181 | -0.218 | -0.0177 | 0.0519 | 0.101 | 0.199 | 0.0169 | 0.0857 | 0.144 | 0.314 | 0.467 | 0.549 | 0.572 | 0.567 | 0.206 | 0.328 | 0.352 | 0.383
CN(C)c1ccccc1CN1CCCN(Cc2ccccc2N(C)C)C1c1ccncc1 | 0.0601 | 0.0484 | -0.0775 | -0.0436 | -0.0515 | 0.0164 | -0.0723 | -0.322 | -0.0275 | -0.0402 | -0.0946 | -0.333 | -0.107 | -0.0882 | -0.101 | -0.219 | -0.0506 | -0.00857 | 0.0315 | 0.0251 | -0.133 | -0.00158 | -0.031 | -0.0122 | 0.403 | 0.514 | 0.537 | 0.54 | 0.416 | 0.506 | – | –
